Records with an inconclusive call do not appear. Active and inactive are the calls of the source.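 How the source made its calls, unless noted: active means RAM network inhibition above 8.4% in each of two replicates, 3 SD over the compound average; inconclusive means above 8.4% inhibition in only one replicate; inactive means 8.4% inhibition or less in each replicate.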
Tests used:
[1] = reducers of endogenous Her2 protein level, primary screen, SKBR3 breast tumor cells, AlphaScreen, ATP viability (AID 461;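 active means Her2 level under about 52% in both replicate screens, with viability over 70% of control, limit read from the data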;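 on Her2 level: lower value means less Her2 protein in the cells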;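 on viability: percent of carrier control wells set as 100% viability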); details: 18-24 h, measured here: SKBR3 viability, ATP luminescence, at 10 µM
[2] = target: Receptor tyrosine-protein kinase erbB-2 (Homo sapiens) (UniProt P04626); assay: as above; details: 18-24 h, at 10 µM, stronger effect = lower value
[3] = SK-BR-3 cell growth inhibitors, pilot screen, 24 h, human (AID 572;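 active means viability at or below 10% of carrier control in both of two separate runs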;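 further: compound exposure lasted between 18 and 24 h rather than exactly 24 h; 100% = carrier-treated control wells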); details: SK-BR-3 viability, CellTiter-Glo luminescence, at 10 µM, stronger effect = lower value
[4] = HUVEC growth inhibition – cell-based, human, primary screen (AID 575;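 active means viability at or below 30% in both replicate assays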;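 further: 100% = median of untreated cell wells with 0.1% DMSO on each plate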); details: HUVEC proliferation, CellTiter-Glo luminescence, 72 h; at 10 µM; stronger effect = lower value
[5] = growth inhibitors of H69AR lung tumor, primary screen, human, duplicate replicates (AID 580;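 active means viability at or under a set limit in both replicates, limit being median viability minus 3 SD, cut at about 48% in these data, passing the limit was not always enough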;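 further: 100% = mean luminescence of untreated wells and 0% = no signal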); details: H69AR lung tumor cells viability, ATP luminescence, 72 h; at 10 µM; stronger effect = lower value
[6] = reversal of MRP1-mediated doxorubicin resistance, pilot screen, H69AR cells, doxorubicin co-treatment (AID 601;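 active means viability loss from added drug above about 55%, and viability with drug at most 40%, in both replicates, limit read from the data, passing the limit was not always enough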); details: CellTiter-Glo, 72 h, at 10 µM; for differential viability (reversal): stronger effect = higher value
[7] = 384-well plate pilot, post-Golgi transport modulator project, inhibition of yeast transport mutant growth (AID 636; in the data active means inhibition above about 31%); details: absorbance 615 nm, about 18 h, stronger effect = higher value
[8] = growth suppression of yeast trafficking mutant, preliminary HTS, modulators of trafficking downstream of Golgi apparatus project, 1536-format plate, OD 615 nm (AID 637; in the data active means inhibition above about 30%); details: yeast transport mutant growth, absorbance 615 nm, 18 h; stronger effect = higher value
[9] = OD615 S. cerevisiae growth inhibition, permissive medium, pilot counter-assay, permissive growth control for S. cerevisiae lifespan shortening project (AID 705;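 active means growth inhibition above 25% in both replicates, a cutoff set 3 SD above the mean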); details: OD615, 24 h, at 10 µM, stronger effect = higher value
[10] = Restrictive medium S. cerevisiae growth inhibition, OD615, pilot screen of yeast lifespan reduction project, restrictive growth control (AID 706;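 active means growth inhibition above a set limit, 3 SD over mean compound inhibition, in both replicates, cut at about 43% in these data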;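 further: modified DeaD lifespan yeast strain shifted to restrictive glucose medium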); details: OD615, 48 h, at 10 µM, stronger effect = higher value
[11] = viability gain of MRP-1-high H69AR cells under doxorubicin, pilot screen, MRP-1 activator project, CellTiter-Glo, duplicate (AID 807;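 active means viability increase at or above a cutoff of the median across tested compounds plus 3 SD, cut at about 8.5% in these data, passing the limit was not always enough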;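 further: compound pretreatment 18-22 h then 72 h combined with doxorubicin; 0% = doxorubicin alone and 100% = vehicle without doxorubicin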); details: H69AR viability with doxorubicin, CellTiter-Glo luminescence; at 10 µM; stronger effect = higher value
[12] = growth suppression of beta-catenin knockout HCT116, pilot screen, human colon tumor cells (AID 823;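 active means cell viability at or below a set limit in both duplicate runs, the limit being the all-compound median minus 4 SD, cut at about 23% in these data, passing the limit was not always enough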;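 further: 0% = wells killed by 20 µM Hyamine and 100% = untreated DMSO cell wells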); details: CellTiter-Glo, 60 h, at 10 µM, stronger effect = lower value
[13] = growth suppression of PTEN-deleted HCT116, pilot screen, cell-based, HCT116 clonal line, CellTiter-Glo (AID 824;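 active means viability at or below 27.92% in each of two runs, the all-compound median minus 4 SD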;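 further: 0% = 20 µM Hyamine control and 100% = vehicle cell control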); details: 60 h, at 10 µM, stronger effect = lower value
[14] = inhibitors of the yeast RAM network, pilot screen, dse1pr::URA3 reporter, 5-FOA selection (AID 869;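 active means inhibition over a set limit, the all-compound mean plus 3 SD, in both replicate runs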;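 further: 0% = DMSO wells with no growth and 100% = 10 µM 1-NA-PP1 with full growth; RAM network block rescues cells from 5-FOA so hits raise OD615 growth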); details: S. cerevisiae dse1pr::URA3 5-FOA growth, OD615, 2 d; at 10 µM; stronger effect = higher value; strain carries analog-sensitive mutant Cbk1 kinase
[15] = RAM signaling pathway blockade in yeast – S. cerevisiae, Pdr1DBD-CYC8 efflux-inhibited sensitized strain, primary screen (AID 1298);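 further: 0% = DMSO untreated cells without growth and 100% = 10 µM 1-NA-PP1 full growth; higher means more yeast growth rescued from 5-FOA killing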; details: S. cerevisiae cbk1-as DSE1-URA3 strain, 5-FOA growth OD615, 2 d; at 50 µM; stronger effect = higher value
[16] = H69AR cells + 2 uM doxorubicin, measured here: viability with 2 uM doxorubicin, stronger effect = lower value
[17] = H69AR cells, compound alone cytotoxicity

Receptor tyrosine-protein kinase erbB-2 (Homo sapiens), sequence (P04626 whole entry, looked up): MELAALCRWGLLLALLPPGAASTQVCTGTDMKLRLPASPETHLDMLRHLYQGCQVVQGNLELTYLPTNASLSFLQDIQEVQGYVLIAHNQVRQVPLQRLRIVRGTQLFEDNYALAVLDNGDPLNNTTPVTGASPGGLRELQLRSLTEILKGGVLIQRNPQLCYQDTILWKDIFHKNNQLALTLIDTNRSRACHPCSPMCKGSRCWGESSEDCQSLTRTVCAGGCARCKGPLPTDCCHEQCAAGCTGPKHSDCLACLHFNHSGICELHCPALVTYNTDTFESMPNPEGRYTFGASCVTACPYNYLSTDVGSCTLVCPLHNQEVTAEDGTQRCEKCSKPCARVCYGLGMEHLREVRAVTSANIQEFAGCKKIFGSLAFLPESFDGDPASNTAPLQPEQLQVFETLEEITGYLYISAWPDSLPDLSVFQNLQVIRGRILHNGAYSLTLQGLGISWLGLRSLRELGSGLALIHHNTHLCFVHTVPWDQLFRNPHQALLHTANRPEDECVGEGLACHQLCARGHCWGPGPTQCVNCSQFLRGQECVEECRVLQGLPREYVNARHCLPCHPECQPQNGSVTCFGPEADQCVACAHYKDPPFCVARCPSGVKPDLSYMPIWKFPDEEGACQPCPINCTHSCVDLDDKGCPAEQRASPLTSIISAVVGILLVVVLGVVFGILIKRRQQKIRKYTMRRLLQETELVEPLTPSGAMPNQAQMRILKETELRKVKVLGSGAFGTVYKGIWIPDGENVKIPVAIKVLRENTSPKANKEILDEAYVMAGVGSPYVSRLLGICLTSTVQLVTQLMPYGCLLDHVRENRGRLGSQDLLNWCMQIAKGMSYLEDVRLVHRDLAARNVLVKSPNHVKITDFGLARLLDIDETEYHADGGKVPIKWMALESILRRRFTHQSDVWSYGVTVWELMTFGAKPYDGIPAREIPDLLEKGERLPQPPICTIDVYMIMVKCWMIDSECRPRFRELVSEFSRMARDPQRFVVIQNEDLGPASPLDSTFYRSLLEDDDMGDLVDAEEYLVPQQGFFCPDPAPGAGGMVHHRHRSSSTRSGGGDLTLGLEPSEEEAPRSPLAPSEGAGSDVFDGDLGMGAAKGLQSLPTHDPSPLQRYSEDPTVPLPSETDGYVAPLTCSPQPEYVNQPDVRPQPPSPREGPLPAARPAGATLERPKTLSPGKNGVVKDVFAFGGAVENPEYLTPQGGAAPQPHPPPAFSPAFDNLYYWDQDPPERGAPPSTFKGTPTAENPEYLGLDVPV

CCCCN(C)Cc1c(O)ccc2c(-c3ccccc3)cc(=O)oc12
89%: viability [1]
96.7%: viability [6, 17]
inactive: Her2 level [2] 102% | viability [3] 89% | viability [4] 111% | viability [5] 96.7% | differential viability (reversal) ([6]; H69AR cells + 2 uM doxorubicin) 8.13% | inhibition [7] -2.7% | inhibition [8] 2.95% | growth inhibition [9] -4.28% | growth inhibition [10] 2.96% | viability increase [11] -2.64% | viability [12] 91% | viability [13] 93.6% | inhibition [14] 0.605% | RAM network inhibition [15] 1.89%
88.6%: viability [6, 16]

COc1cc(NC(=O)CN(c2cc(C)cc(C)c2)S(=O)(=O)c2c(C)noc2C)cc(OC)c1
88.5%: viability [1]
84.3%: viability [6, 16]
83.8%: viability [6, 17]
inactive: Her2 level [2] 108% | viability [3] 88.5% | viability [4] 80.8% | viability [5] 83.8% | differential viability (reversal) ([6]; H69AR cells + 2 uM doxorubicin) -0.43% | inhibition [7] 0.9% | inhibition [8] -5% | growth inhibition [9] -14.8% | growth inhibition [10] -18.5% | viability increase [11] -4.92% | viability [12] 92.3% | viability [13] 87.5% | inhibition [14] 2.82% | RAM network inhibition [15] 4.61%

Fc1ccc(-c2nnc3ccc(N4CCCC4)nn23)cc1
80%: viability [1]
77.7%: viability [6, 16]
94.5%: viability [6, 17]
inactive: Her2 level [2] 90.5% | viability [3] 80% | viability [4] 64.2% | viability [5] 94.5% | differential viability (reversal) ([6]; H69AR cells + 2 uM doxorubicin) 16.8% | inhibition [7] -0.27% | inhibition [8] 8.52% | growth inhibition [9] 11.7% | growth inhibition [10] 32.5% | viability increase [11] -5.62% | viability [12] 102% | viability [13] 86.3% | inhibition [14] 0.685% | RAM network inhibition [15] 5.61%

O=C(Cn1cc2c(n1)CCCCC2)N1CCc2ccccc21
inactive: Her2 level [2] 95.5% | viability [3] 85.5% | viability [4] 67.6% | viability [5] 87.8% | differential viability (reversal) ([6]; H69AR cells + 2 uM doxorubicin) -3.99% | inhibition [7] -1.33% | inhibition [8] -7.87% | growth inhibition [9] -4.03% | growth inhibition [10] -4.38% | viability increase [11] -2.66% | viability [12] 66.4% | viability [13] 81% | inhibition [14] 2.15% | RAM network inhibition [15] 1.83%
91.8%: viability [6, 16]
87.8%: viability [6, 17]
85.5%: viability [1]

c1ccc(Cn2nnc3c(N4CCCCCC4)ncnc32)cc1
83.8%: viability [6, 16]
94%: viability [1]
inactive: Her2 level [2] 88% | viability [3] 94% | viability [4] 57.5% | viability [5] 69.9% | differential viability (reversal) ([6]; H69AR cells + 2 uM doxorubicin) -13.9% | inhibition [7] -5.87% | inhibition [8] 2.83% | growth inhibition [9] -13% | growth inhibition [10] -8.65% | viability increase [11] -0.65% | viability [12] 40% | viability [13] 33.6% | inhibition [14] 0.74% | RAM network inhibition [15] 5.41%
69.9%: viability [6, 17]

CC(=O)NCc1nc2ccccc2n1C(C)C
92.3%: viability [6, 17]
inactive: Her2 level [2] 108% | viability [3] 104% | viability [4] 84.2% | viability [5] 92.3% | differential viability (reversal) ([6]; H69AR cells + 2 uM doxorubicin) 10% | inhibition [7] -4.93% | inhibition [8] -4.83% | growth inhibition [9] -13.7% | growth inhibition [10] -29.9% | viability increase [11] -0.81% | viability [12] 105% | viability [13] 95.5% | inhibition [14] 0.84% | RAM network inhibition [15] 3.6%
104%: viability [1]
82.3%: viability [6, 16]

CN(CC(=O)N1CCCCC1)S(=O)(=O)c1cccc2cccnc12
95.8%: viability [6, 16]
97.5%: viability [6, 17]
99%: viability [1]
inactive: Her2 level [2] 104% | viability [3] 99% | viability [4] 91.5% | viability [5] 97.5% | differential viability (reversal) ([6]; H69AR cells + 2 uM doxorubicin) 1.62% | inhibition [7] -0.4% | inhibition [8] -1.8% | growth inhibition [9] -4.94% | growth inhibition [10] 9.9% | viability increase [11] -2.03% | viability [12] 94.6% | viability [13] 94.7% | inhibition [14] 0.26% | RAM network inhibition [15] 1.14%

O=C(NC(=O)c1cccc(F)c1)OC[C@@H]1CCCN2CCCC[C@H]12
inactive: Her2 level [2] 111% | viability [3] 102% | viability [4] 110% | viability [5] 96.5% | differential viability (reversal) ([6]; H69AR cells + 2 uM doxorubicin) 0.59% | inhibition [7] -6% | inhibition [8] 1.48% | growth inhibition [9] 1.28% | growth inhibition [10] -9.63% | viability increase [11] -0.15% | viability [12] 99.4% | viability [13] 96.3% | inhibition [14] 0.89% | RAM network inhibition [15] 9.99%
96.5%: viability [6, 17]
102%: viability [1]
95.9%: viability [6, 16]

CCCOC(=O)c1[nH]c2c(c1C)C(=O)CC(c1cc(OC)c(OC)c(OC)c1)C2 (stereo not given)
74.2%: viability [6, 17]
inactive: Her2 level [2] 79% | viability [3] 89% | viability [4] 88.7% | viability [5] 74.2% | differential viability (reversal) ([6]; H69AR cells + 2 uM doxorubicin) 9.54% | inhibition [7] -0.26% | inhibition [8] -4% | growth inhibition [9] -16.2% | growth inhibition [10] -14.6% | viability increase [11] 1.98% | viability [12] 48.1% | viability [13] 61.2% | inhibition [14] 2.23% | RAM network inhibition [15] 5.86%
89%: viability [1]
64.6%: viability [6, 16]

CCCCOC(=O)Cn1c(=O)oc2ccc(C)cc21
102%: viability [1]
inactive: Her2 level [2] 126% | viability [3] 102% | viability [4] 86% | viability [5] 93.4% | differential viability (reversal) ([6]; H69AR cells + 2 uM doxorubicin) 5.94% | inhibition [7] -3.2% | inhibition [8] 2.67% | growth inhibition [9] -17.9% | growth inhibition [10] -25.1% | viability increase [11] -0.28% | viability [12] 89.6% | viability [13] 98.1% | inhibition [14] -0.58% | RAM network inhibition [15] 0.27%
93.4%: viability [6, 17]
87.4%: viability [6, 16]
